# Laboratory results from PubChem BioAssay (Tox21).
# Inconclusive results are not listed. Entries that show only a call come without a potency. Unmarked numbers belong to inactive results. Calls of active or inactive are those of the source. Calls come from the whole dose curve; as a rule, active = well fitted cell-killing curve with a large enough effect in the repeat runs; inconclusive = weak or mixed curves, or effect the other way; inactive = flat fitted curve, though single readings scatter.
# Test: Nuclear factor erythroid 2-related factor 2/antioxidant responsive element (Nrf2/ARE) small molecule agonists: qHTS cell viability counter screen in human keratinocytes (AID 1919968); note: nearly all actives have a fitted effect of over 55% in size
# Details: KeratinoSens HaCaT ARE cells viability, CellTiter-Fluor, 24 h; series mostly up to 92.4 µM
# Description: U.S. Tox21 Program National Center for Advancing Translational Sciences [NCATS] Division of Preclinical Innovation [DPI] U.S. Environmental Protection Agency [EPA] National Institutes of Environmental Health Sciences [NIEHS] National Toxicology Program [NTP] U.S. Food and Drug Administration [FDA] Tox21 Assay Overview: Oxidative stress has been implicated in the pathogenesis of a variety of diseases ranging from cancer to neurodegeneration. The antioxidant response element (ARE) signaling pathway plays an important role in the amelioration of oxidative stress. The KeratinoSens (Givaudan, Switzerland) is an in vitro test method which quantifies luciferase induction as a measure of activation of Keap1-Nrf2-antioxidationt/electrophile response element (ARE) dependant pathway in HaCaT human keratinocytes stably transfected with a selectable plasmid. The KeratinoSens assay is a cell-based assay with a reporter cell line to detect potential skin sensitizers by their ability to induce the Nrf2/ARE-response. The activation of the report gene under culture conditions can be detected by ONE-Glo Luciferase Assay System (Promega, Madison, WI). This cell line has been used to screen the Tox21 10K compound library to identify agonists that induce oxidative stress. The cytotoxicity of the Tox21 compound library against the KS-ARE cell line was tested in parallel by measuring the cell viability using CellTiter- Fluor assay system (Promega, Madison, WI) in the same wells.
# Tox21 Assay Protocol Summary: HaCaT derived cell line KeratinoSens were dispensed at 1,500 cells/5uL/well in 1536-well white wall/solid bottom plates using a Multidrop Combi (ThermoFisher Scientific, Waltham, MA) dispenser. After the assay plates were incubated at 37 C/5% CO2 for 5 h, 23 nL of compounds dissolved in DMSO, positive controls or DMSO only was transferred to the assay plate by a pintool workstation (Kalypsys, San Diego, CA). The plates were incubated at 37 C/5% CO2 for 23 h, followed by addition of 1uL/well of CellTiter-Fluor reagent into the assay plates using a Flying Reagent Dispenser (Aurora Discovery, San Diego, CA) for cell viability readout that measures cytotoxicity. After 1 h incubation at 37 C/5% CO2 the fluorescence intensity was measured using a ViewLux (PerkinElmer, Shelton, CT) plate reader.
# Potency is the fitted concentration of half-maximal effect.
Compound,Potency,"activity change, negative = cytotoxicity"
CC1CC(OC(=O)C(O)c2ccccc2)CC(C)(C)N1C (stereo not given),inactive,–
CN1C(=O)c2ccccc2C1=O,inactive,–
BrCc1cccc(Oc2ccccc2)c1,inactive,–
CCCC(=O)OCCc1ccccc1,inactive,–
NCCCC(N)(C(=O)O)C(F)F (stereo not given),inactive,–
C=CCOC(=O)COCCC(C)C,inactive,–
CCC(=O)/C=C/c1ccc(OC)cc1,inactive,–
O=C(O)CN1C(=O)c2cccc3cccc(c23)C1=O,inactive,–
CC(=O)Oc1ccc(C2(c3ccc(OC(C)=O)cc3)Oc3ccccc3NC2=O)cc1,inactive,–
C1C2OC2C2C1C1CC2C2OC12 (stereo not given),inactive,–
Cc1ccccc1N=Nc1ccc(N=Nc2c(O)ccc3ccccc23)c(C)c1,inactive,–
CC1(C)C(=O)NC(=O)N1CO,inactive,–
c1cnc(N2CCN(Cc3ccc4c(c3)OCO4)CC2)nc1,inactive,–
CC(CN)CCCN (stereo not given),inactive,–
COc1cc(NCc2ccc3nc(N)nc(N)c3c2C)cc(OC)c1OC,inactive,–
O=C(Cl)c1cc(C(=O)Cl)cc(C(=O)Cl)c1,inactive,–
CCO[Si](CCCS)(OCC)OCC,inactive,–
CCCCCCCCCCCCN(CCCCCCCCCCCC)CCCCCCCCCCCC,inactive,–
Nc1ccn([C@@H]2O[C@H](CO)[C@@H](O)[C@@H]2O)c(=O)n1,inactive,–
CC(=O)OC1C2(C)CCC(C2)C1(C)C (stereo not given),inactive,–

Compound,Potency,"activity change, negative = cytotoxicity"
CCCCCCCCCCCCCCCCCBr,–,2.19% [at 19 µM]
CCCCC(=O)O[C@]1(C(=O)CO)[C@@H](C)C[C@H]2[C@@H]3CCC4=CC(=O)C=C[C@]4(C)[C@@]3(F)[C@@H](O)C[C@@]21C,inactive,–
CO/N=C(/C(=O)N[C@@H]1C(=O)N2C(C(=O)OCOC(=O)C(C)(C)C)=C(C)CS[C@H]12)c1csc(N)n1,inactive,–
S=c1nccc[nH]1,inactive,–
O=[N+]([O-])c1nccn1CO[C@@H](CO)[C@H](O)CO,inactive,–
O=C(Nc1cccc(C(F)(F)F)c1)c1cc(Br)cc(Br)c1O,7.7 µM (active),–
O=C[C@@H](O)[C@H](O)[C@H](O)CO,inactive,–
CC(C)CCCCCCN,inactive,–
COC(=O)C(C)=O,inactive,–
COC(=O)[C@]1(C)CCC[C@@]2(C)[C@H]1CC=C1C=C(C(C)C)CC[C@@H]12,inactive,–
CC(C)Cc1ccc(CC(=O)O)cc1,inactive,–
CC(C)(c1ccccc1)c1ccccc1,inactive,–
C=O,inactive,–
O=C1CCCCC1C1CCCCC1 (stereo not given),inactive,–
O=C(CS(=O)Cc1ccco1)NC/C=C\COc1cc(CN2CCCCC2)ccn1 (stereo not given),inactive,–
Nc1nnc(-c2ccc([N+](=O)[O-])o2)o1,inactive,–
CN(C)CCN(Cc1ccccc1)c1ccccn1,inactive,–
C=C[Si](OC(C)=O)(OC(C)=O)OC(C)=O,inactive,–
C=CC(=O)N1CCOCC1,inactive,–
c1cc(C(c2ccc(OCC3CO3)cc2)c2ccc(OCC3CO3)cc2)ccc1OCC1CO1 (stereo not given),27.3 µM (active),–
